Most compounds without a hit are left out; they make up all but 10% or so of the library.
HEK cytotox – HEK 293 cell cytotoxicity. HEK 293 viability, ATP luminescence (CellTiter-Glo), 48-72 h. Potency, µM (titrated, usually from 115 µM), most hits filed as inhibitors. actives 6.6% (n = 94,000); note: nearly all actives have a fitted effect of over 60% in size
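Read-out: CellTiter-Glo ATP luminescence. Cells: HEK 293, 250 cells/well. Exposure: 48 or 72 hr, 37 degree Celsius.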
GPT2 inh – inhibitors of human GPT2 alanine aminotransferase | actives 0.25% (n = 100,000) | Potency, µM (titrated, usually from 57.7 µM), actives largely listed as inhibitors | Recombinant GPT2, coupled pyruvate oxidase/HRP Amplex Red fluorescence | Q8TD30; note: nearly all actives have a fitted effect of over 60% in size
Target sequence (Q8TD30 whole entry, looked up): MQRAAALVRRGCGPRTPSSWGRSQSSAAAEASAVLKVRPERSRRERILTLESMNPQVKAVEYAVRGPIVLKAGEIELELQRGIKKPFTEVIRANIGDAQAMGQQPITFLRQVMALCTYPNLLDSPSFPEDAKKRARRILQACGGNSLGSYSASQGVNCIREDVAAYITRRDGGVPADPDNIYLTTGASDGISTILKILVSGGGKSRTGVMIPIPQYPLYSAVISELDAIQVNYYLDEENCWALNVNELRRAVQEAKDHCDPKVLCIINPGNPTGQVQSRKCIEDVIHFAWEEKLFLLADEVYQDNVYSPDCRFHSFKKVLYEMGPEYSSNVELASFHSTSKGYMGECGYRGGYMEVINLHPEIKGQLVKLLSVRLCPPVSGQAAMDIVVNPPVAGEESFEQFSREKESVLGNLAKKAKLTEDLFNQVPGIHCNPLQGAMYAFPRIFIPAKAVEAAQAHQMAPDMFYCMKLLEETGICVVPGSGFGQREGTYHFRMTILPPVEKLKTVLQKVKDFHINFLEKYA
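GPT2 10ng/uL, a-KG 250uM, L-Ala 2mM, HEPES pH7.5 + 0.0001% Tween; 30 min RT. Then Amplex mix (PO/HRP/ThPP), 30 min RT dark, fluorescence. AOA 50uM used as positive control.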
hNpr1 antagonist – human Npr1 receptor antagonism | P16066 | Potency, µM (highest dose often 46.3 µM), usual class: inhibitors | AID 1347048 | actives 1.6% (n = 76,000) | HEK293 hNpr1 GloSensor cGMP, ANP-stimulated luminescence; calls by dose curve; note: nearly all actives have a fitted effect of over 60% in size
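HEK293 cells stably expressing human Npr1 and cGMP GloSensor pGS-40F, loaded 2 h with 2% GloSensor reagent, given compound 30 min at room temperature. Luminescence read before and 20 min after 0.1 nM hNppA.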
Luciferase inh – blocks purified firefly luciferase enzyme activity; actives 2.5% (n = 76,000); purified P. pyralis luciferase, luminescence, biochemical; P08659; AID 1347043; Potency, µM (highest dose often 115 µM), usual class: inhibitors; note: nearly all actives have a fitted effect of over 65% in size
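Inhibitors were tested against purified firefly luciferase in a biochemical, low-substrate format (both substrates at 10uM) and luminescence measured with a CCD imager.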
NIH3T3 tox – NIH 3T3 cell cytotoxicity | NIH 3T3 viability, CellTiter-Glo ATP luminescence, 48-72 h | Potency, µM (top dose mostly 96.7 µM), usual class: inhibitors | actives 4.3% (n = 94,000); note: nearly all actives have a fitted effect of over 55% in size
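NIH 3T3 cells at 400 cells/well received 23 nL of compound by pintool and were incubated 48 or 72 h at 37 °C. Viability was read as ATP-coupled CellTiter-Glo luminescence.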
Of the large screens only hits and unclear results are named; the others gave an inactive call. Unless noted, calls come from the whole dose curve; as a rule, active = well fitted curve in the direction sought with a large enough effect; inconclusive = small, poorly fitted or top-dose-only effect, or another doubt; inactive = no such curve, though single readings can be large; an effect the other way counts as inactive or inconclusive.

c1ccc2c(c1)CCN2C1CN(CC2CC2)C1	none (no result: hNpr1 antagonist, Luciferase inh)
Cc1nc(CN2CC3(CCN(C)C3)c3cc(C(=O)NCCc4ccccc4)ccc32)cs1 (centres undefined)	HEK cytotox 79µM, NIH3T3 tox inconclusive
COc1cccc(-c2ccc(CN3CCCC3C(=O)NCC(F)F)cc2)c1 (centres undefined)	HEK cytotox inconclusive, NIH3T3 tox inconclusive (no result: hNpr1 antagonist, Luciferase inh)
COc1ccc(Nc2ccnc(N3CCCC(C(=O)NCc4cccc(F)c4)C3)n2)cc1 (centres undefined)	HEK cytotox 13µM, NIH3T3 tox 16µM (no result: hNpr1 antagonist, Luciferase inh)
Cc1cc(C(=O)NC2CCNCC2)c2c(C3CCCN3)noc2n1 (centres undefined)	none (no result: hNpr1 antagonist, Luciferase inh)
O=C(Cc1ccccc1)N1CCC(N2C(=O)C(OCC3CC3)C23CCCCC3)CC1 (centres undefined)	HEK cytotox inconclusive
CC(C)C[C@@H]1N[C@H](C(=O)NC(C)C)Cc2cn(Cc3ccccn3)c3cccc1c23	HEK cytotox 28µM, GPT2 inh inconclusive, NIH3T3 tox 45µM
Cc1cc(C)n(CCC(=O)N2CC(Oc3cccc(-c4nc(-c5ccccc5)no4)c3)C2)n1	HEK cytotox inconclusive, hNpr1 antagonist inconclusive, Luciferase inh 28µM, NIH3T3 tox 40µM
Cc1noc(C)c1-c1cc(-c2cccc(N3CCOCC3)c2)cn2cncc12	HEK cytotox inconclusive, NIH3T3 tox 17.8µM
O=S(=O)(c1ccccc1F)N1CCC(CCc2nc(C3CCOCC3)no2)CC1	HEK cytotox 45µM, NIH3T3 tox inconclusive (no result: hNpr1 antagonist, Luciferase inh)
CC(=O)NCCc1c[nH]c2ccc(O)cc12	GPT2 inh 3.2µM (no result: HEK cytotox, hNpr1 antagonist, Luciferase inh, NIH3T3 tox)
O=C1OCC2(CCN(Cc3c[nH]c4ccccc34)C2)N1Cc1ccccc1 (centres undefined)	HEK cytotox inconclusive, NIH3T3 tox 89µM
COc1ccc(-c2cn3c(n2)N(C(=O)c2cccs2)CCC3)cc1	HEK cytotox inconclusive, Luciferase inh 35µM
CN(C)c1cccc(C(=O)N2CCCC(n3cc(-c4nc(-c5ccccc5)no4)nn3)C2)c1 (centres undefined)	HEK cytotox inconclusive, hNpr1 antagonist inconclusive, Luciferase inh inconclusive, NIH3T3 tox inconclusive
Cc1cc(CN(C)c2ccc(-c3nc(COc4ccccc4)no3)cn2)on1	HEK cytotox inconclusive, hNpr1 antagonist 15.8µM, Luciferase inh inconclusive, NIH3T3 tox inconclusive
CC1=C(C(=O)Nc2cc(Cl)ccc2Cl)C(c2ccco2)C2=C(CCCC2=O)N1 (centres undefined)	none (no result: HEK cytotox, hNpr1 antagonist, Luciferase inh, NIH3T3 tox)
Cc1nn(-c2ccccc2)c2c1C(C(C)C)N(C1CN(C(=O)Cc3cccc(Cl)c3)C1)C2=O (centres undefined)	HEK cytotox 25.1µM, NIH3T3 tox 25.1µM (no result: GPT2 inh, hNpr1 antagonist, Luciferase inh)
O=C1NC(=NC2CCCCC2)C2(CCCN(Cc3cccnc3)C2)N1c1cc(F)cc(F)c1 (centres undefined)	NIH3T3 tox 11µM (no result: hNpr1 antagonist, Luciferase inh)
Cc1noc(-c2cn(C3CCN(C(=O)C(C)Oc4ccc(Cl)cc4)CC3)nn2)n1 (centres undefined)	NIH3T3 tox inconclusive
CCCNC(=O)N1CCCCCC1CN1CCOCC1 (centres undefined)	none
O=C(NCc1ccccc1)c1ccccc1OC1CN(Cc2ccc(F)cc2)C1	HEK cytotox inconclusive, NIH3T3 tox 32µM
CNC(=O)c1cc(C2CC2)nc2onc(C3CCCN3C(=O)c3ccc(C(F)(F)F)cc3)c12 (centres undefined)	none (no result: GPT2 inh, hNpr1 antagonist, Luciferase inh)
COc1ccccc1-c1ccc2c(n1)CN(Cc1csc(C)n1)C(=O)CO2	NIH3T3 tox 45µM
COc1ccc(-c2ccc3ncc(Nc4ccccc4F)n3n2)cc1OC	HEK cytotox 45µM, NIH3T3 tox 35µM
O=C(NCc1nc(-c2cccc(F)c2)c(-c2ccccn2)[nH]1)N1CCCC1	HEK cytotox 50µM, NIH3T3 tox inconclusive
Cc1cc(C)cc(-c2ccc(CN3CCCC(N[S+](=O)([O-])c4cccs4)C3)cc2)c1 (centres undefined)	HEK cytotox 35µM, NIH3T3 tox 32µM (no result: hNpr1 antagonist, Luciferase inh)
c1ccc(-c2cc3c(cn2)CN(Cc2c[nH]c4ccccc24)CCN3)cc1	HEK cytotox 45µM, Luciferase inh inconclusive, NIH3T3 tox inconclusive
CC(C)CCN1CCC2(CC1)OC(=O)N(Cc1ccc(O)cc1)C2(C)c1ccccc1 (centres undefined)	HEK cytotox inconclusive, NIH3T3 tox 89µM
COc1ccccc1-c1ccnc(N[C@H]2CO[C@H]3[C@@H]2OC[C@@H]3NS(=O)(=O)c2cccc3cccnc23)n1	none
COCCN1CC(CO)C2(CCN(Cc3ccc(Cl)cc3F)CC2)C1 (centres undefined)	HEK cytotox inconclusive, NIH3T3 tox inconclusive
COc1cc(OCc2ccccc2)ccc1CN1CC[C@@]2(O)CCNC[C@H]2C1	HEK cytotox 22µM, NIH3T3 tox 20µM
CCCN(C)c1nccnc1OC1CCN(C(=O)C2CCOCC2)C1 (centres undefined)	Luciferase inh 40µM
Cc1ccc(C2Cn3nnc(C(=O)N4CCC(C(=O)Nc5ccc(Cl)c(C)c5)CC4)c3CO2)cc1 (centres undefined)	Luciferase inh 35µM
O=C1CCN(C(=O)C2CCC2)c2ccc(F)cc2CN1Cc1ccccc1	HEK cytotox inconclusive (no result: GPT2 inh, hNpr1 antagonist, Luciferase inh)
Cc1ccc(CN2CC(Oc3ccccc3C(=O)N3CCOCC3)C2)cc1C	HEK cytotox 44.7µM, NIH3T3 tox inconclusive
CCOc1ccccc1CCCN1CC2(CCNCC2)CCC1=O	HEK cytotox inconclusive, NIH3T3 tox inconclusive
C[C@@H](NC(=O)C[C@@H]1c2nc(-c3cccnc3)sc2C[C@@H]2[C@](C)(CO)[C@H](O)CC[C@]21C)c1ccccc1	HEK cytotox inconclusive, NIH3T3 tox 20µM
Cc1ccc(-c2nc(C(=O)N3CCN(c4cccc(C)c4)CC3)no2)cc1	HEK cytotox inconclusive, Luciferase inh 18µM, NIH3T3 tox inconclusive
Cc1ccc(-c2cccc(CN3CCCC(NC(=O)NC4CCCC4)C3)c2)cc1Cl (centres undefined)	none (no result: hNpr1 antagonist, Luciferase inh)
CC(C)(C)C(=O)N1CCOC[C@H]1c1ncc(-c2ccc(OC(F)(F)F)cc2)[nH]1	HEK cytotox inconclusive, GPT2 inh inconclusive, NIH3T3 tox inconclusive
CN1C[C@@H](NC(=O)c2ccc3ccccc3c2)C[C@H]1c1nc(-c2ccc3c(c2)OCO3)no1	HEK cytotox inconclusive
COc1cccc([S+](=O)([O-])N2CCC3(C2)C(=O)N(C)c2ccccc23)c1 (centres undefined)	HEK cytotox inconclusive
COc1ccc(-c2cnc3n[nH]c(-c4sccc4C)c3n2)cc1	HEK cytotox inconclusive, NIH3T3 tox inconclusive
CCOc1ccccc1CN1CCC2(CCN(C(=O)C(C)(C)C)CC2)Oc2ccccc21	HEK cytotox 40µM, NIH3T3 tox 32µM
Cc1nn(-c2ccccc2)c2c1C(C)N(CC1CN(C(=O)c3ccccc3Cl)C1)C2=O (centres undefined)	HEK cytotox 50µM, NIH3T3 tox inconclusive (no result: GPT2 inh, hNpr1 antagonist, Luciferase inh)
O=C(NCc1ccc2c(c1)OCO2)c1nc2cccnc2n(Cc2ccccc2)c1=O	HEK cytotox 79.4µM, NIH3T3 tox inconclusive (no result: hNpr1 antagonist, Luciferase inh)
O=C1NC(=NC2CCCCC2)C2(CCN(Cc3cccnc3)CC2)N1c1cccnc1	none (no result: hNpr1 antagonist, Luciferase inh)
Cc1noc2c(NCc3ccncc3)cc(-c3ccc(Cl)cc3)nc12	HEK cytotox inconclusive, NIH3T3 tox 45µM
CCCc1ccc2oc(C(=O)N(C)Cc3snnc3C)c(C)c2c1	HEK cytotox 40µM, Luciferase inh inconclusive, NIH3T3 tox inconclusive
COc1ccc(CN2Cc3cc(NC(=O)c4ccc(F)cc4)ccc3OC(C)C2=O)c(OC)c1 (centres undefined)	HEK cytotox inconclusive
